Compound activity deposited in PubChem by National Center for Advancing Translational Sciences (NCATS).
This is a sample that favours compounds with a hit; in the whole collection about 0.52% have one here.
GAA glycogen = qHTS Assay for Inhibitors and Activators of Human alpha-Glucosidase Cleavage of Glycogen | Potency, µM (series often up to 76.4 µM), inactives show at the highest dose activity change, negative = inhibition, usual class: inhibitors | recombinant GAA, glycogen substrate, Amplex Red glucose oxidase fluorescence | Lysosomal alpha-glucosidase (Homo sapiens), P10253 | AID 2100, 2009 | hit rate 0.38% among 300,000;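 note: 0% = full enzyme reaction and -100% = no-enzyme basal signal; the screen sought inhibitors and activators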
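Recombinant enzyme (4 nM final) with compounds titrated up to 77 uM and bovine liver glycogen (30 ug) in citrate pH 5.0, 0.01% Tween-20, 37 C 40 min. Released glucose detected by Amplex Red/glucose oxidase (Ex 573/Em 610); AC50 from Hill fits.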
LMNA splice mod = qHTS Assay for Modulators of Lamin A Splicing | HeLa LMNA splicing GFP/RFP minigene ratio, 48 h | Potency, µM (doses to about 46.1 µM), for the others: at the top dose ratio change, negative = inhibition, actives largely listed as inhibitors | hit rate 0.01% among 200,000; active = well fitted inhibition curve with a large enough effect in the signal ratio, with a control signal flat, not every such curve was filed as active; inconclusive = small, poorly fitted or top-dose-only effect, or effect the other way, or a change in a side signal; the % refers to the signal ratio
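Read-out is the ratio of GFP to DsRed2 object intensity, acquired by 488 nm laser-scanning cytometry on HeLa lamin A-EGFP minigene reporter cells. Compound incubation 48 hrs at 37 °C in Opti-MEM with 2% FBS; DMSO 0.5% final.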
N370S GC mod = qHTS Assay for Inhibitors and Activators of N370S glucocerebrosidase as a Potential Chaperone Treatment of Gaucher Disease. hit rate 0.092% among 330,000. Potency, µM (series often up to 59.4 µM), for the others: at the highest dose activity change, negative = inhibition, hits mostly inhibitors. Lysosomal acid glucosylceramidase (Homo sapiens), P04062. N370S GC spleen homogenate, 4MU-glucoside fluorescence. AID 2101, 2009;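 note: 0% = full enzyme activity and -100% = no enzyme basal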
aGlu spleen mod = qHTS Assay for Inhibitors and Activators of Human alpha-Glucosidase From Spleen Homogenate. Lysosomal alpha-glucosidase (Homo sapiens), P10253. human spleen homogenate, 4-MU-alpha-glucoside fluorescence. Potency, µM (doses to about 79.9 µM), for the others: at the top dose activity change, negative = inhibition, most hits filed as inhibitors. hit rate 0.006% among 240,000;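 note: 0% = enzyme with vehicle and -100% = no enzyme basal signal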
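AC50 values come from Hill-equation fits of concentration-response data, normalized to no-enzyme and full-activity controls. Enzyme source: 1 ug human spleen homogenate; 1 mM fluorogenic 4-MU glucoside, pH 5.0 citrate buffer, 37 C, 40 min.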
Luc counter = Counterscreen for Luciferase (Kinase-Glo TM) Inhibition. Luciferin 4-monooxygenase (Photuris pensylvanica), Q27757. Kinase-Glo luciferase, ATP luminescence, 8 min. Potency, µM (highest dose often 38.3 µM), inactives show top-dose activity change, negative = inhibition, hits mostly inhibitors. hit rate 0.28% among 200,000. AID 1379, 2008; note: nearly all actives have a fitted effect of over 60% in size
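Compound is pinned into ATP-containing buffer (10 uM ATP, imidazole pH 7.2, 7 mM MgCl2). Kinase-Glo luciferase reagent is then added. Light output is recorded following an 8-min room-temperature incubation.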
GAA inhib = qHTS Assay for Inhibitors of Human alpha-Glucosidase as a Potential Chaperone Treatment of Pompe Disease; Lysosomal alpha-glucosidase (Homo sapiens), P10253; purified human GAA, 4-MU-alpha-glucoside fluorescence; Potency, µM (top dose mostly 76.9 µM), for inactives: top-dose activity change, negative = inhibition, actives largely listed as inhibitors; hit rate 0.005% among 200,000;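 note: plate controls were uninhibited enzyme wells for no effect and no-enzyme background for full effect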
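qHTS format, compound range up to 77 uM. Human lysosomal enzyme at 4 nM, 400 uM 4-MU glucoside substrate, pH 5.0, 20 min room temperature; fluorescence after alkaline stop gives activity normalized to controls.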
An asterisk follows results filed as active; [ ] = dose if it differs, or a comment. Unless noted, calls come from the whole dose curve; as a rule, active = well fitted curve in the direction sought with a large enough effect; inconclusive = small, poorly fitted or top-dose-only effect, or another doubt; inactive = no such curve, though single readings can be large; an effect the other way counts as inactive or inconclusive. Unless noted, % is set by controls: 0 for no effect and ±100 for the full control effect; potency is the fitted concentration of half-maximal effect.

For Cc1ccc2[nH]c(=O)c(-c3nc4ccccn4c3NCc3ccco3)cc2c1 the results were GAA glycogen 32µM*, LMNA splice mod 4%, N370S GC mod 0%, aGlu spleen mod 4%, Luc counter -5% and GAA inhib -6%.
For Cc1ccc(NS(=O)(=O)c2cc(C(=O)O)ccc2Cl)cc1C the results were Luc counter 0%.
Screening C#CCOCCOCCOCCNc1nc(N2CCN(C(=O)CCCCCCCCCCNC(=O)[C@H](CO)n3cc(CCCCCN)nn3)CC2)nc(N2CCN(C(=O)CCCCCCCCCCNC(=O)[C@H](CCCN=C(N)N)n3cc(C[C@@H](C)CC)nn3)CC2)n1 returned N370S GC mod 13µM*.
For Cc1cccc(NCc2nc3ccccc3n2Cc2ccccc2)c1 the results were GAA glycogen 8%, LMNA splice mod -12%, N370S GC mod 24%, aGlu spleen mod -12%, Luc counter -5% and GAA inhib -11%.
For Cc1[nH]n(-c2ccc([N+](=O)[O-])cc2)c(=O)c1C=NCCc1ccc(S(N)(=O)=O)cc1 the results were GAA glycogen 20%, N370S GC mod 0%, aGlu spleen mod 3%, Luc counter -9% and GAA inhib -11%.
For CCc1cccc(NC(=O)Cn2c(=O)n(-c3cccc(Cl)c3)c(=O)c3c2c2cc(C)ccc2n3C)c1 the results were GAA glycogen -3%[76.3 µM].
Screening COC(=O)CCCCCNc1ccc(C(=O)OC)cc1N returned GAA glycogen 22µM*, LMNA splice mod -13%, N370S GC mod -1%, aGlu spleen mod 3%, Luc counter 6% and GAA inhib inconclusive.
`Cc1ccc(-c2nc3cccc(C)n3c2Nc2ccc3c(c2)OCO3)o1` gave GAA glycogen 1.8µM*.
Screening CC1(C)Cc2c(sc3ncn4c(=S)[nH]nc4c23)CO1 returned GAA glycogen 28µM*, N370S GC mod 1%, aGlu spleen mod 6% and GAA inhib -9%.
For Cc1ccc(CSc2nc3ccncc3[nH]2)cc1 the results were GAA glycogen -18%, LMNA splice mod -3%, N370S GC mod -5%, aGlu spleen mod -12%, Luc counter 11µM* and GAA inhib -9%.
Screening Nc1nc(-c2ccccc2)c(-c2ccccc2)c(-c2nc(N)nc(-c3ccccc3)c2-c2ccccc2)n1 returned Luc counter -2%[7.66 µM].
Screening COc1ccc(N2CCN(c3n[nH]c(N)n3)CC2)cc1 returned GAA glycogen inconclusive, N370S GC mod 8%, aGlu spleen mod 8%, Luc counter -4% and GAA inhib 9%.
`COc1cc(CNc2ccc3[nH]c(=O)[nH]c3c2)ccc1OCc1ccccc1F` gave GAA glycogen 5.6µM*, LMNA splice mod inconclusive and N370S GC mod -4%.
For C=CC(C)(C)c1[nH]c2ccccc2c1C1=C(O)C(=O)C(c2c[nH]c3c(CC=C(C)C)cccc23)=C(O)C1=O the results were N370S GC mod -8%, aGlu spleen mod 2% and Luc counter 1%.
